Measured values reported in PubChem BioAssay AID504832 (National Center for Advancing Translational Sciences (NCATS), 2011).
Out of some 310,000 compounds screened, about 18,000 (5.8%) were called active. A call without a number means that no potency is given here. About 22% were inconclusive and are not listed. The call rests on the fitted dose curve; in most records, active means well fitted inhibition curve with a large enough effect; inconclusive means small, poorly fitted or top-dose-only effect, or another doubt; inactive means no such curve, though single readings can be large or run the other way. The full list was thinned out, with actives kept by preference.
Potency means the concentration at half of the fitted maximal effect.

Assay: Primary qHTS for delayed death inhibitors of the malarial parasite plastid, 48 hour incubation
Settings: P. falciparum luciferase growth in erythrocytes; series mostly up to 28.7 µM
How it was run: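 Erythrocytes infected with P. falciparum carrying an integrated firefly luciferase reporter (2% hematocrit, 0.1% parasitemia final) were exposed to compounds in RPMI 1640 with 0.5% Albumax at 37 C, 5% CO2. Growth inhibition was scored as reduced luminescence.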
For `COc1ccc(CC(=O)NC2CCSc3ccccc32)cc1OC` (configuration not stated), the Potency was “inactive”. With `Cc1ccc(NC(=O)c2c(NC(=O)CCC(=O)O)sc3c2CCCCC3)cc1` the Potency was “inactive”. For `O=C(CN1CCOCC1)Nc1cc(Cl)ccc1Cl`, the Potency was “inactive”. With `O=C(CN(C(=O)CCC(=O)Nc1nccs1)c1ccc(F)cc1)NCc1ccc2c(c1)OCO2` the Potency was “inactive”. In the case of `CCN1C(=O)[C@@H]2[C@@H](c3ccc(-c4cccc(Cl)c4)cc3)N3CCC[C@@]3(C(=O)OC)[C@@H]2C1=O`, the Potency is reported as 11.7 µM (active). With `CCCCN(CC)C(=O)c1ccc2c(c1)OCO2` the Potency was “inactive”. For `CC(=O)Oc1ccccc1C1=NN(C(C)=O)C(c2ccccc2)C1` (configuration not stated), the Potency was “inactive”. In the case of `CC1(C)CC(=O)C=C(N2CCCC2)C1`, the Potency is reported as “inactive”. In the case of `CN(CC(=O)NCc1ccncc1)S(=O)(=O)c1ccc(Br)cc1`, the Potency is reported as “inactive”. For `CC(=O)Nc1ccc(-c2csc(NC(=O)Nc3ccccc3)n2)cc1`, the Potency was “inactive”. In the case of `CCn1nccc1C(=O)Nc1ccc(S(=O)(=O)NC23CC4CC(CC(C4)C2)C3)cc1`, the Potency is reported as 6.57 µM (active). With `Cc1ccsc1-c1cc(C(=O)O)c2c(ccc3ccccc32)n1` the Potency was “inactive”. In the case of `Cc1cc(C)nc(-n2nc(C)cc2NC(=O)c2ccc(F)cc2F)n1`, the Potency is reported as 10.4 µM (active). For `CC(C)Nc1ccc(-n2nc3ccccc3[n+]2[O-])cc1`, the Potency was “inactive”. In the case of `O=C(CCN1C(=O)C2C3CCC(C3)C2C1=O)Nc1ccc(Cl)cc1Cl` (configuration not stated), the Potency is reported as “inactive”. In the case of `CCc1ccccc1NC(=O)/C(=C/c1ccccc1)c1ccccc1`, the Potency is reported as 5.22 µM (active). In the case of `COc1ccc(/C=C2\SC(=O)N(CCC(=O)NCCCn3ccnc3)C2=O)cc1`, the Potency is reported as “inactive”. For `COc1ccccc1C(=O)N1CC2(C)CC1CC(C)(C)C2` (configuration not stated), the Potency was “inactive”. In the case of `COC(=O)c1cc(C(=O)CSc2nc(C)cc(C)n2)ccc1O`, the Potency is reported as “inactive”. With `CC1CCN(c2nc3c(c(=O)[nH]c(=O)n3C)n2CCCc2ccccc2)CC1` the Potency was 11.7 µM (active). For `COc1ccc(C(=O)OCC(=O)N2CC(=O)Nc3ccccc32)cc1Br`, the Potency was “inactive”. In the case of `O=C(CCN1C(=O)[C@@H]2Cc3ccccc3CN2C1=O)NCc1ccccc1`, the Potency is reported as “inactive”. For `Cc1cc(C)n(CC(O)COc2ccc(C(C)(C)C)cc2)n1` (configuration not stated), the Potency was “inactive”. For `O=C(O)c1ccc2c(=O)n3c(nc2c1)/C(=C/c1ccc(OC(F)F)cc1OC(F)F)CC3`, the Potency was “inactive”. For `N#Cc1c(NC(=O)CCCN2C(=O)c3ccccc3C2=O)oc(-c2ccccc2)c1-c1ccccc1`, the Potency was “inactive”. In the case of `CCOC(=O)c1c(NC(=O)Cn2nc(C(F)(F)F)cc2C)sc2c1CCC2`, the Potency is reported as 14.7 µM (active). For `CCc1noc(C)c1C(=O)Nc1nc(-c2ccccc2)cs1`, the Potency was “inactive”. In the case of `COc1ccccc1Nc1nc(N)nc(CSC(=S)N2CCOCC2)n1`, the Potency is reported as “inactive”. With `COc1ccccc1N1CCN(Cc2cc(OC)c3c(c2)OCO3)CC1` the Potency was “inactive”. With `O=C(NCC(=O)N1CCN(c2ccccc2F)CC1)c1cccs1` the Potency was “inactive”. For `COc1cccc(-c2coc3cc4oc(=O)c(CC(=O)O)c(C)c4cc23)c1`, the Potency was “inactive”. In the case of `Cc1ccc(NC(=O)C2CCCN(S(=O)(=O)c3c(C)noc3C)C2)c(C)c1` (configuration not stated), the Potency is reported as “inactive”. In the case of `CC(C)Oc1ccc(C(CC(=O)N2CCOCC2)C(C)C)cc1` (configuration not stated), the Potency is reported as “inactive”. In the case of `COc1ccc2c(C)c(CCC(=O)NC3CC3)c(=O)oc2c1C`, the Potency is reported as “inactive”. For `CCOc1ccc2[nH]c(C(=O)N/N=C/c3cccc(OC)c3OC)cc2c1`, the Potency was “inactive”. With `COc1cc(C(c2c(NC(=O)c3ccco3)sc(C)c2C)N2CCOCC2)cc(OC)c1OC` (configuration not stated) the Potency was 10.4 µM (active). In the case of `CC(Oc1ccc(F)cc1)C(=O)N1CCN(c2ncccn2)CC1` (configuration not stated), the Potency is reported as “inactive”. With `COC(=O)c1ccc2ccccc2c1OC1OC(CO)C(O)C(O)C1NC(C)=O` (configuration not stated) the Potency was “inactive”. For `O=C(Cn1cc(-c2nnnn2-c2ccc(Cl)cc2)c(=O)c2ccccc21)c1ccccc1`, the Potency was 1.65 µM (active). In the case of `CN1c2ccccc2-c2nc3ccccc3n2C1c1ccco1` (configuration not stated), the Potency is reported as 11.7 µM (active). With `Cc1ccccc1NC(=O)C(C)OC(=O)CCC(=O)N(CC(C)C)c1c(N)n(CC(C)C)c(=O)[nH]c1=O` (configuration not stated) the Potency was “inactive”. For `Cc1cc(Cl)c2oc(C(=O)NC(C)c3ccncn3)c(C)c2c1` (configuration not stated), the Potency was “inactive”. In the case of `CC(C)Oc1ccc(S(=O)(=O)N2CCOCC2)cc1NC(=O)C1CCCC1`, the Potency is reported as “inactive”. In the case of `Cc1cc(Nc2ccc(N3CCOCC3)cc2)c2cccc(C)c2n1`, the Potency is reported as 4.15 µM (active). In the case of `O=C(COc1ccc(Cl)cc1)Nc1ccc2oc(=O)ccc2c1`, the Potency is reported as “inactive”. For `Cc1ccccc1N1CCN(CCCN2C(=O)C3CCCCN3C2=O)CC1` (configuration not stated), the Potency was “inactive”. In the case of `CC1(C)Cc2c(sc(NC(=O)C(=O)N3CCOCC3)c2C#N)CO1`, the Potency is reported as “inactive”. For `COC(=O)c1ccc(C23CC4(C2)[C@H](CN(Cc2cccnc2)[C@@H]4c2ccccc2)C3c2ccc(Cl)nc2)cc1` (some centres not stated), the Potency was 10.4 µM (active). With `CC(=O)Nc1ccc(CC#N)cc1` the Potency was “inactive”. With `O=C(CC1Nc2ccccc2NC1=O)Nc1ccccc1` (configuration not stated) the Potency was 11.7 µM (active). With `Cc1c(CCC(=O)N[C@@H](CC(C)C)C(=O)O)c(=O)oc2c(C)c3oc4c(c3cc12)CCCC4` the Potency was 2.33 µM (active). For `Cc1sc2ncn(CC(=O)NCCCC(=O)N3CCN(c4ccccc4F)CC3)c(=O)c2c1C`, the Potency was “inactive”. In the case of `CCOC(=O)c1sc(N)c(C#N)c1COC(=O)C1=COCCO1`, the Potency is reported as “inactive”. With `CCCc1nnc(NC(=O)CCC(=O)N2CCN(S(=O)(=O)c3ccc(OC)cc3)CC2)s1` the Potency was “inactive”. For `CC(CC(=O)Nc1ccc(F)cc1F)S(=O)(=O)c1ccc2c(c1)NC(=O)CO2` (configuration not stated), the Potency was “inactive”. For `O=C(NCc1ccccc1)C(c1ccco1)N(C(=O)c1csnn1)c1ccccc1F` (configuration not stated), the Potency was “inactive”. For `Cc1ccc(C(=O)C[n+]2cc(-c3ccccc3)n3c2CCCCC3)cc1`, the Potency was 1.85 µM (active). For `COc1ccc(C2CC(c3ccccc3)=NN2C(=O)c2ccc(Cl)c([N+](=O)[O-])c2)cc1` (configuration not stated), the Potency was “inactive”. In the case of `COc1cccc(N2CC(C(=O)Nc3c(C)cccc3C)CC2=O)c1` (configuration not stated), the Potency is reported as “inactive”. In the case of `CCC(=O)Nc1ccc(C(=O)NNC(=O)c2ccc(Cl)cc2)cc1`, the Potency is reported as “inactive”. With `NS(=O)(=O)c1ccc(CCNC(=O)CCCn2c(SCC(=O)N3CCCC3)nc3ccsc3c2=O)cc1` the Potency was “inactive”. For `COc1cc(/C=C/C(=O)O)cc(S(=O)(=O)Nc2ccccc2C(=O)NCCc2ccccc2)c1OC`, the Potency was “inactive”. For `Cc1ccc(NC(=O)C/C(N)=N/O)cc1Cl`, the Potency was “inactive”. In the case of `CCc1ccccc1OCC(=O)Nc1ccc2c(c1)OCCO2`, the Potency is reported as “inactive”. In the case of `Cc1ccc(CC2CC(=O)N(c3cc(C)ccc3C)C2=O)cc1` (configuration not stated), the Potency is reported as “inactive”. For `CCc1nc2nc(C)c(NS(=O)(=O)c3ccc4c(c3)CCCC4)c(=O)n2[nH]1`, the Potency was “inactive”. With `ClC(Cl)(Cl)c1ccccc1` the Potency was “inactive”. With `CCOc1cc(NC(=O)Nc2ccccc2)c(OCC)cc1NC(=O)CC` the Potency was “inactive”. With `CC1CCc2sc(C(=O)NCC(c3ccco3)N3CCCCC3)cc2C1` (configuration not stated) the Potency was 7.38 µM (active). For `C=CCNc1nc(N)c([N+](=O)[O-])c(NC2CCCCC2)n1`, the Potency was 14.7 µM (active). In the case of `CO[C@H]1[C@@H]2C=CO[C@@H](O[C@H]3O[C@@H](CO)[C@H](O)[C@@H](O)[C@@H]3O)[C@@H]2[C@@]2(CO)O[C@@H]12`, the Potency is reported as “inactive”. In the case of `Cc1ccc(NC(=O)CCCNC(=O)c2ccc(Cl)cc2)cc1S(=O)(=O)N1CCCCC1`, the Potency is reported as “inactive”.
